Values joined by “and” are separate entries in the source; they are usually repeats but may differ in a detail not shown here. Equal entries are not always repeated. Records with an inconclusive call do not appear. Active and inactive are the calls of the source.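 The calls were made as follows, unless noted: active = normalized viability below 100% at a tested concentration; inactive = the rest.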
Columns and labels:
[1] = growth inhibition of DIPG glioma cells, dose response, cell-based, SU-DIPG-XIII, MIPE4.0, CellTiter-Glo, qHTS (AID 1347061; cut-off not given, nearly all actives have AC50 up to about 37 µM;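 also: cells exposed to compound for 48 hours before readout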); conditions: SU-DIPG-XIII viability, CellTiter-Glo ATP luminescence
[2] = growth inhibition of DIPG glioma cells, dose response, cell-based, JHH-DIPG-1, MIPE4.0, CellTiter-Glo, qHTS (AID 1347062; cut-off not given, nearly all actives have AC50 up to about 27 µM;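 as to AC50: cells exposed to compound for two days before readout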); conditions: JHH-DIPG-1 viability, CellTiter-Glo ATP luminescence
[3] = SU-DIPG-VI glioma cell viability, MIPE4.0 library, CellTiter-Glo luminescence, qHTS (AID 1347066; cut-off not given, nearly all actives have AC50 up to about 30 µM;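 also: cells exposed to compound for 48 hours before readout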); conditions: CellTiter-Glo ATP luminescence
[4] = viability loss in pontine glioma line – cell-based, SU-DIPG-XXV, MIPE5.0, CellTiter-Glo, qHTS, dose response (AID 1347065; cut-off not given, nearly all actives have AC50 up to about 26 µM;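 also: cells exposed to compound for 48 hours before ATP readout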); conditions: CellTiter-Glo ATP luminescence
[5] = sensitizers of A549 cells to miR-34 induction, primary screen, imaging, A549 dox-inducible miR-34, nuclei and caspase counts (AID 1347080;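 active = compounds whose cell count with miR-34 switched on is under 0.7 times the count with it off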); conditions: A549 miR-34 inducible, Hoechst nuclei count, 48 h
[6] = survival rescue of mitochondrial mutant cells in low glucose, primary screen, MELAS cybrids, Rieske KO mouse fibroblasts, CellTiter-Glo (AID 1508586;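 active = mean z-score across replicates of 1.96 or higher in either the MELAS or the Rieske mutant cell line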;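 also: z relative to plate mean and SD of compound and empty wells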)
[7] = JHH-DIPG-1 glioma cell viability, MIPE5.0 library, CellTiter-Glo luminescence, qHTS (AID 1347067; cut-off not given, nearly all actives have AC50 up to about 26 µM;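 also: cells exposed to compound for 48 hours before readout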); conditions: JHH-DIPG-1 glioma viability, CellTiter-Glo ATP luminescence
[8] = SU-DIPG-XXV glioma cell viability, MIPE5.0 library, qHTS (AID 1347068; cut-off not given, nearly all actives have IC50 up to about 30 µM;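 as to IC50: cells exposed to compound for 48 hours before viability readout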)
[9] = growth inhibition of DIPG glioma cells, dose response, cell-based, SU-DIPG-XIII, MIPE5.0, CellTiter-Glo, qHTS (AID 1347064; cut-off not given, nearly all actives have AC50 up to about 23 µM;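 as to AC50: cells exposed to compound for 48 hours before the viability read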); conditions: SU-DIPG-XIII viability, CellTiter-Glo ATP luminescence
[10] = modifiers of HSF1 nuclear foci, imaging, Selleck Cancer Library (AID 1347162; in the data active = plate-normalised HSF1 focus index below about 0.46); conditions: human cells, at 10 µM; SSMD: measured here: HSF1 foci SSMD mean; cell count: measured here: cell number; plate-normalised HSF1 focus index: stronger effect = lower value
[11] = ovarian cancer cell viability with rucaparib, profiling panel, oncology-focused library, rucaparib conditional (AID 1508598); conditions: patient-derived ovarian cancer cells, CellTiter-Glo viability, 144 h, stronger effect = lower value
[12] = stronger effect = lower value, cell number ratio, induced over uninduced
[13] = measured here: relative caspase fold change +Dox/-Dox
[14] = measured here: total cells with miR-34 induction, stronger effect = lower value
[15] = measured here: total cells without miR-34 induction
[16] = MELAS cybrid survival, CellTiter-Glo 48 h, stronger effect = higher value
[17] = Rieske KO mouse fibroblast survival, CellTiter-Glo 72 h

Cc1c(-c2cccc3c(CCCOc4cccc5ccccc45)c(C(=O)O)n(Cc4cccnc4)c23)c(COc2ccc(N3CCN([S+](=O)([O-])N(C)C)CC3)cc2)nn1C
active: AC50 [3] 23.5 µM
inactive: outcome [1] | outcome [2]

COc1ccc2c(Oc3ccc(NC(=O)c4c(C)n(CC(C)(C)O)n(-c5ccccc5)c4=O)nc3)ccnc2c1
9080: cell count [5, 15]
1.01: z-score [6, 17]
active: AC50 [4] 13.2 µM
7640: cell count [5, 14]
inactive: outcome [1] | outcome [2] | outcome [3] | fold change [5, 12] 0.842 | z-score [6, 16] -0.36
0.917: fold change [5, 13]

OCc1ccc(-c2nn(Cc3ccccc3)c3ccccc23)o1
1.2 and 0.954 and 0.941: fold change [5, 13]
inactive: outcome [1] | outcome [2] | outcome [3] | outcome [8] | fold change [5, 12] 0.905 and 0.927 and 0.926
active: AC50 [7] 23.5 µM
5600 and 2020 and 4750: cell count [5, 15]
5070 and 1870 and 4400: cell count [5, 14]

COc1cc(OC2CCN(C)CC2)ccc1Nc1ncc2c(n1)n(C1CCCC1)c(=O)n2C
5490: cell count [5, 15]
active: AC50 [1] 16.6 µM | AC50 [2] 18.7 µM | AC50 [9] 18.6 µM | AC50 [4] 13.2 µM | AC50 [7] 14.8 µM | IC50 [8] 16.6 µM | viability ([11]; at 0.0195 µM, OCI-P5x cells, without rucaparib) 94% | viability ([11]; at 0.0781 µM, OCI-C5x cells, with rucaparib 10 µM, 100% = cells with rucaparib alone) 96.6% | viability ([11]; at 1.25 µM, OCI-C5x cells, with rucaparib 10 µM, 100% = cells with rucaparib alone) 48.8% | viability ([11]; at 1.25 µM, OCI-P5x cells, without rucaparib) 64.7% | viability ([11]; at 5 µM, OCI-C5x cells, with rucaparib 10 µM, 100% = cells with rucaparib alone) 46.3% | viability ([11]; at 5 µM, OCI-P5x cells, with rucaparib 20 µM, 100% = cells with rucaparib alone) 76.9% | viability ([11]; at 5 µM, OCI-P5x cells, without rucaparib) 28.1%
0.864: fold change [5, 13]
7430: cell count [10]
inactive: fold change [5, 12] 0.984 | plate-normalised HSF1 focus index [10] 1.05 | z-score [6, 16] -0.255 | viability ([11]; at 0.000305 µM, OCI-C5x cells, with rucaparib 10 µM, 100% = cells with rucaparib alone) 107% | viability ([11]; at 0.000305 µM, OCI-C5x cells, without rucaparib) 133% | viability ([11]; at 0.000305 µM, OCI-P5x cells, with rucaparib 20 µM, 100% = cells with rucaparib alone) 116% | viability ([11]; at 0.000305 µM, OCI-P5x cells, without rucaparib) 112% | viability ([11]; at 0.00122 µM, OCI-C5x cells, with rucaparib 10 µM, 100% = cells with rucaparib alone) 107% | viability ([11]; at 0.00122 µM, OCI-C5x cells, without rucaparib) 125% | viability ([11]; at 0.00122 µM, OCI-P5x cells, with rucaparib 20 µM, 100% = cells with rucaparib alone) 117% | viability ([11]; at 0.00122 µM, OCI-P5x cells, without rucaparib) 115% | viability ([11]; at 0.00488 µM, OCI-C5x cells, with rucaparib 10 µM, 100% = cells with rucaparib alone) 107% | viability ([11]; at 0.00488 µM, OCI-C5x cells, without rucaparib) 120% | viability ([11]; at 0.00488 µM, OCI-P5x cells, with rucaparib 20 µM, 100% = cells with rucaparib alone) 110% | viability ([11]; at 0.00488 µM, OCI-P5x cells, without rucaparib) 108% | viability ([11]; at 0.0195 µM, OCI-C5x cells, with rucaparib 10 µM, 100% = cells with rucaparib alone) 105% | viability ([11]; at 0.0195 µM, OCI-C5x cells, without rucaparib) 113% | viability ([11]; at 0.0195 µM, OCI-P5x cells, with rucaparib 20 µM, 100% = cells with rucaparib alone) 112% | viability ([11]; at 0.0781 µM, OCI-C5x cells, without rucaparib) 120% | viability ([11]; at 0.0781 µM, OCI-P5x cells, with rucaparib 20 µM, 100% = cells with rucaparib alone) 118% | viability ([11]; at 0.0781 µM, OCI-P5x cells, without rucaparib) 110% | viability ([11]; at 0.313 µM, OCI-C5x cells, with rucaparib 10 µM, 100% = cells with rucaparib alone) 101% | viability ([11]; at 0.313 µM, OCI-C5x cells, without rucaparib) 124% | viability ([11]; at 0.313 µM, OCI-P5x cells, with rucaparib 20 µM, 100% = cells with rucaparib alone) 122% | viability ([11]; at 0.313 µM, OCI-P5x cells, without rucaparib) 111% | viability ([11]; at 1.25 µM, OCI-C5x cells, without rucaparib) 115% | viability ([11]; at 1.25 µM, OCI-P5x cells, with rucaparib 20 µM, 100% = cells with rucaparib alone) 106% | viability ([11]; at 5 µM, OCI-C5x cells, without rucaparib) 115%
0.614: z-score [6, 17]
1.43: SSMD [10]
5400: cell count [5, 14]

COc1ccc(Cc2nccc3cc(OC)c(OC)cc23)cc1OC
inactive: outcome [1] | outcome [2] | outcome [9] | outcome [4] | outcome [3]

From PubChem BioAssay
